Data published in PubChem BioAssay (NCATS).
Activity calls are given as the source filed them. A call without a number means that no potency is given here. The call rests on the fitted dose curve; in most records, active means well fitted inhibition curve with a large enough effect; inconclusive means small, poorly fitted or top-dose-only effect; inactive means flat fitted curve, though single readings scatter. Where a SMILES comes first, the peptide text is derived from it. The star is where a group is joined. AFC = O=c1cc(C(F)(F)F)c2ccc(N*)cc2o1

Molecular target: Luciferin 4-monooxygenase (Photinus pyralis) (UniProt P08659)
Test: Primary firefly luciferase (FLuc) qHTS assay for identification of artifact compounds. (AID 1845220); further: nearly all actives have a fitted effect of over 60% in size
Details: purified firefly luciferase, luminescence, 5 min; series mostly up to 54.1 µM
Procedure, shortened: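 Compounds sat 15 min at room temperature with 10 uM luciferin and 10 uM ATP (pH 7.6 Tris acetate). Firefly luciferase (10 nM final) was then added, and luminescence was read 5 min later. Data normalized to no-enzyme and DMSO controls were Hill-fitted.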

Row | SMILES | Potency
1 | COc1ccc2cc(C(C)C(=O)Oc3ccc(C(N)=S)cc3)ccc2c1 (stereo not drawn) | inactive
2 | CC(Oc1ccc2[nH]nc(/C=C/c3cnn(CCO)c3)c2c1)c1c(Cl)cncc1Cl (stereo not drawn) | inactive
3 | CS(=O)(=O)c1ccc(-c2nnc(/C=C/c3nnc(-c4ccc(C#N)cc4)o3)n2-c2ccccc2Cl)nc1 | inactive
4 | CC(Nc1ncnc2nc[nH]c12)c1cc2cccc(Cl)c2c(=O)n1-c1ccccc1 (stereo not drawn) | inactive
5 | CCc1cnn2c(NCc3ccc[n+]([O-])c3)cc(N3CCCCC3CCO)nc12 (stereo not drawn) | inactive
6 | N#Cc1ccc(-c2cnc3[nH]cc(NC(=O)c4cccnc4)c3c2)cc1 | inactive
7 | CC(=O)SCC(=O)c1ccc(NS(=O)(=O)c2ccc(OCCCN(C)C)cc2)nc1 | inactive
8 | OC1CCC(Nc2ncc3nc(Nc4c(F)cc(F)cc4F)n([C@H]4CCOC4)c3n2)CC1 (stereo partly drawn) | inactive
9 | COc1cc2nc(N3CCC(N4CCCCC4)CC3)nc(NC3CCCCCC3)c2cc1OC | inactive
10 | Nc1nc(-n2cc(C(=O)O)c(=O)c3cc(F)c(N4CC(O)C4)c(Cl)c32)c(F)cc1F | inactive
11 | Cc1cnc(Nc2ccc(F)cc2Cl)nc1-c1c[nH]c(C(=O)NC(CO)c2cccc(Cl)c2)c1 (stereo not drawn) | inactive
12 | Cc1ccc(-c2ccc3c(ccc4sc5c(c43)NC[C@@H](C)NC5=O)n2)cn1 | inactive
13 | CNC(=O)c1ccccc1Nc1nc(Nc2ccc3c(c2OC)CCC[C@@H](N2CCN(CCO)CC2)C3)ncc1Cl | inactive
14 | CC1(c2nc3c(C(N)=O)cccc3[nH]2)CCCN1 (stereo not drawn) | inactive
15 | O=[N+]([O-])c1cn2c(n1)OCC(OCc1ccc(OC(F)(F)F)cc1)C2 (stereo not drawn) | inactive
16 | NCc1c[nH]c(=S)n1[C@@H]1CCc2c(F)cc(F)cc2C1 | inactive
17 | CC(=O)OC1C(=O)C2(C)C(O)CC3OCC3(OC(C)=O)C2C(OC(=O)c2ccccc2)C2(O)CC(OC(=O)C(O)C(NC(=O)c3ccccc3)c3ccccc3)C(C)=C1C2(C)C (stereo not drawn) | inactive

Row | SMILES | Potency
18 | CCOc1ccc(NC(=S)N2CCC(C(O)(c3ccccc3)c3ccccc3)CC2)cc1 | inactive
19 | CCCNc1ccc2ncc(-c3ccc4[nH]ncc4c3)n2n1 | inactive
20 | CC(=O)N[C@@H](Cc1c[nH]c2ccccc12)C(=O)N[C@@H](CCC(=O)O)C(=O)N[C@@H](Cc1cnc[nH]1)C(=O)N[C@@H](CC(=O)O)C(=O)Nc1ccc2c(C(F)(F)F)cc(=O)oc2c1 (Ac-WEHD-{AFC}) | inactive
21 | COc1ccc(CNC(=O)c2sc3nc(C)cc(C)c3c2N)cc1 | inactive
22 | C[C@@H]1C[C@@H]2O[C@H]2/C=C\C=C\C(=O)Cc2c(Cl)c(O)cc(O)c2C(=O)O1 | inactive
23 | CCc1c(C)nc2c(-c3cnn(-c4cc(CO)ccn4)c3)c[nH]n2c1=O | inactive
24 | O=C(Nc1ccc(S(=O)(=O)Nc2nccs2)cc1)C(c1ccccc1)c1ccccc1 | inactive
25 | COc1cccc2cc3c(c(O[C@@H]4O[C@H](CO[C@@H]5O[C@H](CO)[C@@H](O)[C@H](O)[C@H]5O)[C@@H](O)[C@H](O)[C@H]4O)c12)C(C)OC3=O (stereo partly drawn) | inactive
26 | Cc1ccc(S(=O)(=O)Cc2nc(-c3ccc(C(=O)NCc4cccnc4)cc3)oc2C)cc1 | inactive
27 | COc1cc2nc(N3CCCC3)nc(NCCCCCN3CCCC3)c2cc1OC | inactive
28 | CS(=O)(=O)NCC1CCC(Nc2nc3c(s2)CCSc2ccccc2-3)CC1 (stereo not drawn) | inactive
29 | Cc1cc(=O)oc2c(C=O)c(O)ccc12 | inactive
30 | CN(C)CCCCC(=O)Nc1ccc(NC(=S)NC(=O)c2ccc(C(C)(C)C)cc2)cc1 | inactive
31 | CCC1=CC2CN(C1)Cc1c([nH]c3ccccc13)[C@@](C(=O)OC)(c1cc3c(cc1OC)N(C)[C@H]1[C@@](O)(C(=O)OC)[C@H](OC(C)=O)[C@]4(CC)C=CCN5CC[C@]31[C@@H]54)C2 (stereo partly drawn) | inactive
32 | Cc1cc(Nc2ccc(NC(=O)c3ccc(Nc4ccnc5ccccc45)cc3)cc2)nc(N)n1 | inactive
33 | CN(CCc1ccc(Nc2ncc(-c3cccnc3)s2)cc1)Cc1ccccc1 | inactive
